Results published in PubChem BioAssay AID1135 (Sanford-Burnham Center for Chemical Genomics, 2008).
Hit rate of the full screen: of about 200,000 compounds, about 65 (0.03%) were called active.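 Rule for the calls: active = over 50% inhibition of tissue-nonspecific alkaline phosphatase at 20 µM in the single-dose screen; inactive = the rest.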 Only a selection was taken, and actives are over-represented in it overall.

The compounds below were run against Alkaline phosphatase, tissue-nonspecific isozyme (Homo sapiens) (UniProt P05186) (assay: blockers of alkaline phosphatase TNAP activity – biochemical, luminescent, high phosphate acceptor level, uHTS, primary screen (AID 1135;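 note: plate controls were DMSO wells for no effect and EDTA-quenched wells as full inhibition for full effect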)). Details: purified TNAP, CDP-star luminescence, 1 M DEA; at 20 µM; active compounds read high.
Alkaline phosphatase, tissue-nonspecific isozyme (Homo sapiens), sequence (P05186 whole entry, looked up): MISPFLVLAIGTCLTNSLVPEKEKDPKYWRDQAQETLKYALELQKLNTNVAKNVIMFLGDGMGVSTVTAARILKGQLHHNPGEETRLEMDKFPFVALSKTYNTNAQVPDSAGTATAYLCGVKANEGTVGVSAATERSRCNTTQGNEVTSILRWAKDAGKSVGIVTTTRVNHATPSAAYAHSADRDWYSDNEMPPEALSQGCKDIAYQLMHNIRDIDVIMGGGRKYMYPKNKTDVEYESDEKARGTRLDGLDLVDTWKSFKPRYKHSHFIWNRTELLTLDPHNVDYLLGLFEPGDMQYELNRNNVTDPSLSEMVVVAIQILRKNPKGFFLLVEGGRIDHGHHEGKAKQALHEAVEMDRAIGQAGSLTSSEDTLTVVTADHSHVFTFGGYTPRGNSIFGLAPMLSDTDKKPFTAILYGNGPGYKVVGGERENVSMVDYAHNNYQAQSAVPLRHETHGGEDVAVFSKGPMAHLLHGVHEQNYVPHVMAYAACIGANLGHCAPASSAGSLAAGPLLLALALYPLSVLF

Row | SMILES | inhibition
1 | CCOc1ccc(CCN2C(=O)c3cccnc3C2=O)cc1OCC | 2.6% (inactive)
2 | CCN1CCN(c2cc3nc(C)n(Cc4ccccc4)c(=O)c3cc2NC(=O)c2ccccc2F)CC1 | -2.8% (inactive)
3 | CC1=C[C@H]2Cc3cc(C)cc(C)c3S(=O)(=O)[C@@H]2C=C1 | 1.3% (inactive)
4 | C[C@@H](O)c1nc2ccccc2n1N | -1.1% (inactive)
5 | Cc1ccc(OCC(=O)NC(C)c2ccccc2)c([N+](=O)[O-])n1 (centres undefined) | -1.6% (inactive)
6 | Cc1nc2ccccc2nc(C)c1=NOCc1ccc(Cl)cc1Cl | -3.2% (inactive)
7 | Cc1no[n+]([O-])c1COc1ccccc1/C=C1\NC(=S)NC1=O | 0.1% (inactive)
8 | CC(CNc1ccc([N+](=O)[O-])c2cccnc12)Nc1c([N+](=O)[O-])cc(C(F)(F)F)cc1[N+](=O)[O-] (centres undefined) | 13.7% (inactive)
9 | COc1cc2sc(C)nc2cc1C | -3.9% (inactive)
10 | COc1ccc(CCNC(=O)CSc2nc3[nH]ncc3c(=O)n2-c2cccc(C(F)(F)F)c2)cc1OC | 2.6% (inactive)
11 | Cc1ccsc1C1C(C#N)=C(N)OC2=C1C(=O)CC(C)C2 (centres undefined) | -0.4% (inactive)
12 | COc1cccc(OC)c1C(=O)OCC(=O)/C(C#N)=C(\C)N | 0.2% (inactive)
13 | CCOc1ccc(NC(=O)CSc2ncnc3c2sc2ccccc23)cc1 | -1.9% (inactive)
14 | Cc1ccccc1CSCCNC(=O)c1ccc(N(C)S(=O)(=O)c2ccccc2)cc1 | -8.8% (inactive)
15 | CCc1ccc(CN2C(=O)c3ccccc3C2C(=O)NCC2CCCO2)cc1 (centres undefined) | 2.3% (inactive)
16 | COc1cccc(NC(=S)N(Cc2ccc(C)cc2)Cc2ccccn2)c1 | -3.4% (inactive)
17 | COc1ccc([N+](=O)[O-])cc1NC(=O)CC1SC(=Nc2cccc(C)c2C)N(/N=C(\C)c2ccc(C)cc2)C1=O (centres undefined) | -3.9% (inactive)
18 | Oc1ccc(/C=N/N(Cc2ccccc2)c2ccccc2)cc1 | -6.2% (inactive)
19 | C/C(=N\NC(=S)NC(C)C)c1ccc(C(C)(C)C)cc1 | 0.4% (inactive)
20 | NNC(=O)COc1ccc(C2SCCS2)cc1 | -6.7% (inactive)
21 | COCCn1c(=NC(=O)c2ccccc2[N+](=O)[O-])sc2cc(S(C)(=O)=O)ccc21 | 3.3% (inactive)
22 | CCC(C)(C)NC(=O)CN(C(=O)CCC(=O)Nc1cc(C)ccn1)c1ccc2c(c1)OCCO2 | -6% (inactive)
23 | CCn1c(SCC(=O)Nc2nc(C)cs2)nnc1C(C)NC(=O)c1ccccc1 (centres undefined) | -5.3% (inactive)
24 | Cc1ccc(CN2CCN(/N=C/c3ccco3)CC2)c(C)c1 | -2% (inactive)

Row | SMILES | inhibition
25 | COc1ccc(CCNC2=C(Cl)C(=O)N(Cc3ccccc3)C2=O)cc1OC | 0.7% (inactive)
26 | CC(=O)c1c(C)[nH]c(C(=O)OCC(=O)Nc2sc3c(c2C#N)CCCC3)c1C | 50.6% (active)
27 | N#Cc1c(NC(=O)CCCl)sc2c1CCCCC2 | 0.1% (inactive)
28 | Cc1ccc(SCCC(=O)NC(C(C)C)C(C)C)cc1 | -0.8% (inactive)
29 | O=c1oc(/C=C/c2ccccc2)nc2ccccc12 | 0% (inactive)
30 | O=C(Nc1ccc(N2CCN(C(=O)c3cccs3)CC2)cc1)c1cccnc1Cl | -2.2% (inactive)
31 | CCS(=O)(=O)C1=NSC2=NC(=O)/C(=C\c3cc(C)n(-c4cccc(OC)c4)c3C)C(=N)N21 | 1.7% (inactive)
32 | CCCCNC(=O)C1CCC(CNS(=O)(=O)c2ccc(NC(C)=O)cc2)CC1 (centres undefined) | -2.5% (inactive)
33 | CCOC(=O)N/N=C/c1cn(Cc2ccccc2Cl)c2ccccc12 | 0.2% (inactive)
34 | CN1CCN(C(=O)N2c3ccccc3CCc3ccccc32)CC1 | -5.7% (inactive)
35 | O=C(O)c1ccc(NS(=O)(=O)c2ccc3c(c2)C(=O)c2cc(S(=O)(=O)Nc4ccc(C(=O)O)cc4)ccc2-3)cc1 | 2.8% (inactive)
36 | CCC(C)NC(=O)c1nn(C)c(=O)c2ccccc12 (centres undefined) | -4.5% (inactive)
37 | Cc1[nH][nH]c(=O)c1C(c1ccc(-c2ccc(Cl)cc2)o1)c1c(C)[nH][nH]c1=O | 10.3% (inactive)
38 | CCCCN(C)CCNC(=O)CSCc1ccc(C)cc1 | -5.4% (inactive)
39 | Cc1cccc(NC(=S)Nc2ccc(Cl)c(Cl)c2)c1 | -5.2% (inactive)
40 | O=C(c1cc(Cl)cc(Cl)c1)N1CCC(=O)N(C(COCc2ccccc2)Cc2ccccc2)CC1 (centres undefined) | -3.9% (inactive)
41 | Cc1cccc(N2CCN(c3ccc(NC(=O)/C=C\C(=O)O)cc3)CC2)c1 | -4.5% (inactive)
42 | CC(=O)N/N=C/c1cc2c(cc1[N+](=O)[O-])OCO2 | 2.5% (inactive)
43 | CC(C)Oc1ccc(Cc2n[nH]c(=S)n2Cc2ccccc2)cc1Cl | -3.4% (inactive)
44 | CC/C(O)=C1\C(=O)CC(C)(C)CC1=NCCc1nc2ccccc2[nH]1 | -0.3% (inactive)
45 | CN(C)S(=O)(=O)c1ccc(N2CCCC2=O)c([N+](=O)[O-])c1 | -2.1% (inactive)
46 | Cc1ccc(OCc2n[nH]c(=S)n2-c2ccccc2)cc1 | -3.4% (inactive)
47 | COc1cccc(N(Cc2nnc3n2CCCCC3)C(=O)Nc2ccccc2F)c1 | -2.9% (inactive)
48 | Cc1cc(C)n(-c2ccc3nncn3n2)n1 | -4% (inactive)

Row | SMILES | inhibition
49 | CCOC(=O)c1ccccc1N1C(=O)C2Sc3[nH]c(=O)sc3C(/C=C/c3ccccc3)C2C1=O (centres undefined) | 4.9% (inactive)
50 | COc1ccc(NC(=O)CN(Cc2ccccc2)S(C)(=O)=O)cc1OC | -3.6% (inactive)
51 | Cc1nnc(SCc2cccc(Cl)c2)n(N)c1=O | -2.2% (inactive)
52 | COc1cc(/C=C/C(=O)O)cc(S(=O)(=O)Nc2ccccc2SC)c1OC | 6.4% (inactive)
53 | Cc1ccc(C(=O)COC(=O)CCCC(=O)NC2CCCCC2)cc1[N+](=O)[O-] | -4.3% (inactive)
54 | O=C(CCc1ccc(S(=O)(=O)N2CCOCC2)cc1)NN=C1CCCCCCC1 | -2% (inactive)
55 | O=C(O)c1ccc(N/N=C/c2ccc3ncccc3c2)cc1 | 0.7% (inactive)
56 | Cc1ccc2[nH]c(=O)c(CN(CC3COCCO3)C(=O)Nc3ccccc3C)cc2c1 (centres undefined) | -4.6% (inactive)
57 | O=C(Nc1ccccc1C(=O)N1CCOCC1)c1ccc(Cl)cc1 | -6.3% (inactive)
58 | COc1ccc(CCc2nnc(CCC(=O)NCc3cnn(-c4ccccc4C)c3)o2)cc1 | 1.5% (inactive)
59 | CC(=O)c1sc(N/N=C/c2ccc(C(C)C)cc2)nc1C | 13.5% (inactive)
60 | C/C(=N\NC(=O)c1ccc(NS(=O)(=O)c2cccs2)cc1)c1ccc2ccccc2c1 | -2.7% (inactive)
61 | Oc1c(Br)cccc1/C=N/Nc1c(F)c(F)c(F)c(F)c1F | 4.6% (inactive)
62 | Cc1ccc(S(=O)(=O)NC2(C(F)(F)F)NC(=O)N(CCc3ccccc3)C2=O)cc1 (centres undefined) | -6.1% (inactive)
63 | COc1ccc(C/C(N)=N/OC(=O)c2ccco2)cc1OC | -4.3% (inactive)
64 | CC(CCc1ccccc1)NCC(O)c1cccc([N+](=O)[O-])c1 (centres undefined) | -4.1% (inactive)
65 | NS(=O)(=O)c1ccc(CCNC(=O)c2ccc(Cl)cc2[N+](=O)[O-])cc1 | 5.9% (inactive)
66 | CN(C)c1ccc(/C=N/Nc2cc(N3CCOCC3)nc(N3CCOCC3)n2)cc1 | -5.4% (inactive)
67 | CCCCn1c(N)c(N(CC)C(=O)/C=C/c2ccco2)c(=O)[nH]c1=O | 1.1% (inactive)
68 | CC/C(Cc1ccccc1)=N/NC(=O)CCn1nnc2ccccc21 | -4.6% (inactive)
69 | O=C(/C=C/c1ccccc1Cl)Nc1ccc(S(=O)(=O)Nc2ncccn2)cc1 | -0.8% (inactive)
70 | CC(C)(C)n1nc2c(c1NC(=O)c1cc3ccccc3o1)CSC2 | -7.4% (inactive)
71 | C=CCNc1scc(-c2ccccc2)[n+]1CC=C | -7.7% (inactive)
72 | O=C(Nc1cccnc1)c1cc2cc(Br)ccc2oc1=O | -1.6% (inactive)

Row | SMILES | inhibition
73 | COc1cccc(C2CC(c3ccccc3)=NN2S(=O)(=O)c2ccccc2)c1OC (centres undefined) | -5.8% (inactive)
74 | OC(CN=c1sc2ccccc2n1CC(O)COc1ccccc1)COc1ccccc1 (centres undefined) | -2% (inactive)
75 | COCCn1c(SCC(=O)Nc2ccc3c(c2)CCC3)nc2ccccc2c1=O | -1.3% (inactive)
76 | CN1CCN(C(=O)/C(=C\c2ccc3c(c2)OCO3)NC(=O)c2cccs2)CC1 | -3.5% (inactive)
77 | COC(=O)c1nn(-c2cccc(Cl)c2)ccc1=O | -8.9% (inactive)
78 | COc1ccc(C2CC(c3ccccc3)=NN2C(=O)c2ccc(Cl)c([N+](=O)[O-])c2)cc1 (centres undefined) | 0.4% (inactive)
79 | COc1ccc(F)cc1C(=O)C1CCCN(C(=O)CCc2ccccn2)C1 (centres undefined) | 0.9% (inactive)
80 | CCN(CC)P(=O)(Nc1ccc(SC(F)F)cc1)c1ccc(N(C)C)cc1NC(=O)c1ccco1 (centres undefined) | -7.3% (inactive)
81 | CN(CCOc1ccc(Br)cc1)CC(=O)Nc1cccc(S(=O)(=O)NC2=NCCC2)c1 | -4.6% (inactive)
82 | CCc1nnc(NC(=O)CCCSc2nc3ccccc3[nH]2)s1 | -4.4% (inactive)
83 | CCOc1ccc(C(=O)NC(=S)Nc2ccc(N3CCOCC3)c(Cl)c2)cc1[N+](=O)[O-] | 1.7% (inactive)
84 | CN(C)c1ccc(/C=N/NC(=O)C(O)c2ccc(Br)cc2)cc1 (centres undefined) | -1.9% (inactive)
85 | O=C1CCC/C(=N\NC(=O)NC2CCCCC2)C1 | 3.6% (inactive)
86 | O=C(NNc1c2ccccc2nc2ccccc12)c1cc2ccccc2cc1O | 26.1% (inactive)
87 | O=C(COc1ccccc1)Nc1ccc(N2CCN(C(=O)c3cccs3)CC2)cc1 | -2.1% (inactive)
88 | O=C(Nc1cccc(Cl)c1)c1cc([N+](=O)[O-])ccc1N1CCN(CCO)CC1 | 2.5% (inactive)
89 | COc1ccc(N2C(=O)CC(Sc3n[nH]c(-c4ccc(C)cc4)n3)C2=O)cc1 (centres undefined) | -5.7% (inactive)
90 | CCCCC(CC)CNC(=O)CCCCn1c(=O)[nH]c2ccsc2c1=O (centres undefined) | -0.9% (inactive)
91 | Cc1[nH]c2ccccc2c1C(=O)COC(=O)c1c(-c2ccccc2)noc1C | -2.1% (inactive)
92 | CC1(C)CC(=O)CC2(C1)NCC(c1ccccc1Cl)c1c2[nH]c2ccccc12 (centres undefined) | -3.4% (inactive)
93 | O=C(COc1cc(Cl)c(Cl)cc1Cl)NC(=O)NC1CCCC1 | 0.7% (inactive)
94 | COc1cccc(CN(C)CC(=O)NCc2ccccc2Cl)c1OC | 1.3% (inactive)
